Here are results for 6 molecules from PubChem BioAssay (NCATS).

Structures are written as SMILES. Inconclusive results are not listed. Calls of active or inactive are those of the source. Unless noted, calls follow the shape of the dose curve; as a rule, active = well fitted curve in the direction sought with a large enough effect; inconclusive = small, poorly fitted or top-dose-only effect, or another doubt; inactive = no such curve, though single readings can be large; an effect the other way counts as inactive or inconclusive.

Assay [1] deals with Estrogen receptor (Homo sapiens) (UniProt P03372). As to the kind of experiment: qHTS assay for small molecule antagonists of estrogen receptor alpha signaling (AID 588513; active = well fitted curve in the direction sought with a large enough effect in the signal ratio, with a control signal flat, not every such curve was filed as active; the % refers to the signal ratio; also: % is scaled to controls: 0 for no effect and ±100 for the full control effect). The gist of the method: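 ER-alpha-UAS-bla GripTite HEK 293 cells in 2% charcoal/dextran-treated FBS medium; compounds titrated (1:2, duplicate), then stimulated with 0.5 nM 17-beta-estradiol for 18 h at 37C. CCF4 beta-lactamase fluorescence; Hill-fit IC50 and efficacy.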
(qHTS replaces the single test concentration by a dilution series.)

A short description of assay [2]: qHTS assay for small molecule antagonists of peroxisome proliferator-activated receptor delta signaling (AID 588535; active = well fitted inhibition curve with a large enough effect in the signal ratio, with a control signal flat, not every such curve was filed as active; the % refers to the signal ratio;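 as to max response: cells co-treated with a PPAR-delta agonist as stimulator during compound exposure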). Particulars: HEK293T PPARd-UAS-bla, beta-lactamase FRET ratio, 18 h; 460 nm channel. The gist of the method:
(§1)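 Cell-based beta-lactamase assay in antagonist mode: 4000 HEK293T PPAR-delta-UAS-bla cells per well, 5 hr preincubation then 18 hr compound incubation at 37 C. IC50 obtained by Hill equation fitting.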

For assay [3], the target named is Peroxisome proliferator-activated receptor delta (Homo sapiens) (UniProt Q03181). Described as above. The gist of the method:
as §1

A short description of assay [4]: qHTS assay for small molecule antagonists of retinoid X receptor alpha signaling (AID 588546; active = well fitted inhibition curve with a large enough effect in the signal ratio, with a control signal flat, not every such curve was filed as active; the % refers to the signal ratio;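 also: cells stimulated with 9-cis-retinoic acid as agonist; % is scaled to controls: 0 for no effect and ±100 for the full control effect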). The note with it: HEK293T RXRa-UAS-bla, beta-lactamase ratio, antagonist mode; measured here: W530 green channel, cytotoxicity proxy. Put shortly: (§2)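 Beta-lactamase reporter inhibition, read as CCF4 fluorescence ratio (ex 405, em 460/530 nm) after 2 h at RT. HEK293T UAS-bla cells, 2500/well, were stimulated with 9-cis-RA at 500 or 100 nM final alongside test compound for 18 h at 37 C.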

In assay [5] the target is Thyroid hormone receptor beta (Homo sapiens) (UniProt P10828). The experiment in a line: qHTS assay for small molecule antagonists of thyroid hormone receptor beta signaling (AID 588547; active = well fitted inhibition curve with a large enough effect in the signal ratio, with a control signal flat, not every such curve was filed as active; the % refers to the signal ratio;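 also: cells stimulated with 0.4 nM T3 agonist during compound exposure; series mostly up to about 77 µM; % is scaled to controls: 0 for no effect and ±100 for the full control effect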). The note with it: TR-UAS-bla HEK293, beta-lactamase ratio, antagonist mode, 18 h. The gist of the method:
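Inhibition of T3-driven (0.4nM final) beta-lactamase reporter activity was measured over 0.59 nM to 92 uM compound after 18 h at 37 C. The cells were GripTite HEK293 TR-UAS-bla in charcoal/dextran-stripped serum, with CCF4 ratio read-out and IC50 from Hill fits.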

A short description of assay [6]: qHTS assay for small molecule activators of the p53 signaling pathway (AID 651743; active = well fitted activation curve with a large enough effect in the signal ratio, not every such curve was filed as active; the % refers to the signal ratio; also: series mostly up to about 92 µM; % of control where 0% means no effect). Particulars: HCT-116 p53RE-bla, beta-lactamase FRET ratio, 16 h; activation: stronger effect = higher value. Put shortly: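 Screen for p53 pathway agonists uses stably transfected p53RE-bla HCT-116 cells, 4,000 per well, treated 16 h at 37 C with compounds in DMSO.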
Assay [7] concerns the target Peroxisome proliferator-activated receptor alpha (Homo sapiens) (UniProt Q07869). As to the kind of experiment: qHTS assay for small molecule agonists of the peroxisome proliferator-activated receptor alpha (PPARalpha) signaling pathway (AID 651778). Also: % of control where 0% means no effect. Particulars: PathHunter PPARalpha complementation, chemiluminescence, 6 h; max response: stronger effect = higher value. The gist of the method:
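Chemiluminescence from complemented enzyme reported PPARalpha activation in cells after 6 hr of compound treatment at 37 C. The detection reagent was incubated for 60 min at room temperature, and compounds were scored as agonists.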

Assay [8] is described as follows: qHTS assay for small molecule agonists of the antioxidant response element (ARE) signaling pathway measured by Nrf2-dependant transcriptional activity (AID 720636; active = well fitted curve in the direction sought with a large enough effect in the repeat runs; an effect the other way counts as inactive or inconclusive;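 also: HepG2 cells with an ARE-driven luciferase reporter; % of control where 0% means no effect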). Put shortly: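 We exposed ARE-luc HepG2 cells, seeded in assay medium with 1% dialyzed FBS and allowed 6 hr to adhere, to test compounds overnight (16 hr, 37 C) before measuring luciferase with ONE-Glo.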

The nature of assay [9]: qHTS assay for small molecule agonists of the antioxidant response element (ARE) signaling pathway measured by Nrf2-dependant transcriptional activity - cell viability counter screen (AID 720653; active = well fitted curve in the direction sought with a large enough effect in the repeat runs; an effect the other way counts as inactive or inconclusive; also: % is scaled to controls: 0 for no effect and ±100 for the full control effect). The note with it: ARE-bla HepG2 viability, CellTiter-Glo ATP luminescence, 16 h; max response: stronger effect = lower value. Put shortly:
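Cytotoxicity counter screen: intracellular ATP quantified by CellTiter-Glo luminescence in the same ARE-bla HepG2 plates, after 16 h compound exposure and a 2 h beta-lactamase substrate step.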

Assay [10] is described as follows: qHTS assay for cell viability of HEK293 cells (AID 743288). Also: % is scaled to controls: 0 for no effect and ±100 for the full control effect; nearly all actives have a fitted effect of over 50% in size. Particulars: ATP luminescence (CellTiter-Glo), 18 h; max response: stronger effect = lower value. Put shortly: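 Parental HEK293 cells, 2,000 per well, preincubated at least 5 h at 37 C, then exposed to compounds in DMSO for 18 h at 37 C. Viability by CellTiter-Glo ATP luminescence after 30 min at room temperature.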

A short description of assay [11]: qHTS assay for cell viability of the p53RE-bla HCT-116 cell line (AID 743292). Also: % is scaled to controls: 0 for no effect and ±100 for the full control effect; nearly all actives have a fitted effect of over 55% in size. The gist of the method:
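In this qHTS counter-screen, metabolically competent p53RE-bla HCT-116 cells were counted via their ATP content. Compounds were applied for 16 h at 37 C and luciferase-coupled luminescence was measured.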

In assay [12] the target is Estrogen receptor (Homo sapiens) (UniProt P03372). The experiment in a line: qHTS assay for small molecule agonists of estrogen receptor alpha signaling (AID 588514; calls by dose curve;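 also: 0% = vehicle only and 100% = reference agonist; nearly all actives have a fitted effect of over 70% in size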). The gist of the method:
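Reporter-gene assay. […] controls beta-lactamase in HEK 293 GripTite cells; after 18 hrs with compound, CCF4 substrate is added for 2 hrs and fluorescence is read.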

In assay [13] the target is Glucocorticoid receptor (Homo sapiens) (UniProt P04150). As to the kind of experiment: qHTS assay for small molecule agonists of glucocorticoid receptor signaling (AID 588532; active = well fitted curve in the direction sought with a large enough effect in the signal ratio, with a control signal flat; the % refers to the signal ratio;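 also: 100% = dexamethasone at 0.1 µM and 0% = DMSO only wells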). Particulars: HeLa MMTV-bla, beta-lactamase ratio, agonist, 18 h; stronger effect = higher value; percent of dexamethasone control, DMSO zero. Put shortly: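 Using MMTV-bla HeLa cells in medium with 1% stripped FBS and 25 mM HEPES, compounds were titrated and incubated overnight-length (18 h). Beta-lactamase cleavage of CCF4 was quantified by dual-emission fluorescence.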

Assay [14] concerns the target Peroxisome proliferator-activated receptor gamma (Homo sapiens) (UniProt P37231). The experiment in a line: qHTS assay for small molecule agonists of peroxisome proliferator-activated receptor gamma signaling (AID 588536; active = well fitted curve in the direction sought with a large enough effect in the signal ratio, with a control signal flat, not every such curve was filed as active; the % refers to the signal ratio;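 also: 0% = DMSO basal wells and 100% = rosiglitazone at 2 µM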). The gist of the method:
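HEK293 UAS-bla reporter line, 1% charcoal/dextran FBS; titration, 16 h, 37 C; CCF4 loading 2 h RT; fluorescence 460/530 nm. Normalized to rosiglitazone 2 uM = 100%, DMSO = 0%.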

Assay [15] can be described thus: qHTS assay for small molecule agonists of retinoid X receptor alpha signaling (AID 588544). Particulars: HEK293T RXRa-UAS-bla, beta-lactamase reporter, 18 h; 530 nm emission.
The target in assay [16] is Retinoic acid receptor RXR-alpha (Homo sapiens) (UniProt P19793). As to the kind of experiment: qHTS assay for small molecule antagonists of retinoid X receptor alpha signaling (AID 588546).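 Also: cells stimulated with 9-cis-retinoic acid as agonist; % is scaled to controls: 0 for no effect and ±100 for the full control effect.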 Particulars: HEK293T RXRa-UAS-bla, beta-lactamase ratio, antagonist mode. Put shortly: as §2
The nature of assay [17]: qHTS assay for environmental chemicals that activate the Aryl hydrocarbon Receptor (AhR) signaling pathway (AID 651777). Also: % of control where 0% means no effect; nearly all actives have a fitted effect of over 15% in size. Particulars: 1A2-DRE human hepatoma cells, luciferase, 24 h; activation: stronger effect = higher value. The gist of the method:
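Induction of CYP1A2 transcription through AhR is detected by luciferase in 1A2-DRE hepatoma cells. Compounds or DMSO act for 24 hr at 37 C before a 30 min One-Glo step at room temperature.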

Assay [18] deals with Nuclear receptor subfamily 1 group I member 2 (Rattus norvegicus) (UniProt Q9R1A7). As to the kind of experiment: qHTS assay for small molecule activators of the rat pregnane X receptor (rPXR) signaling pathway (AID 651751; call rule not given here; also: 0% is about no effect). The note with it: rPXR reporter cells, luciferase (One-Glo), 24 h.
A short description of assay [19]: qHTS assay for small molecule activators of the human pregnane X receptor (PXR) signaling pathway (AID 720659; call rule not given here; also: 0% is about no effect).
In assay [20] the target is Thyroid hormone receptor beta (Homo sapiens) (UniProt P10828). As to the kind of experiment: qHTS assay for small molecule agonists of thyroid hormone receptor beta signaling (AID 588545; calls by dose curve;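 also: 0% = DMSO only and 100% = 10 nM T3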). Put shortly: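 Stimulation of a TR-driven beta-lactamase reporter was quantified in GripTite HEK 293 cells. Compound series ran for 18 hrs; curves were normalized to T3 and DMSO controls and fitted to yield EC50.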
Sequence of Thyroid hormone receptor beta (Homo sapiens) (P10828 whole entry, looked up): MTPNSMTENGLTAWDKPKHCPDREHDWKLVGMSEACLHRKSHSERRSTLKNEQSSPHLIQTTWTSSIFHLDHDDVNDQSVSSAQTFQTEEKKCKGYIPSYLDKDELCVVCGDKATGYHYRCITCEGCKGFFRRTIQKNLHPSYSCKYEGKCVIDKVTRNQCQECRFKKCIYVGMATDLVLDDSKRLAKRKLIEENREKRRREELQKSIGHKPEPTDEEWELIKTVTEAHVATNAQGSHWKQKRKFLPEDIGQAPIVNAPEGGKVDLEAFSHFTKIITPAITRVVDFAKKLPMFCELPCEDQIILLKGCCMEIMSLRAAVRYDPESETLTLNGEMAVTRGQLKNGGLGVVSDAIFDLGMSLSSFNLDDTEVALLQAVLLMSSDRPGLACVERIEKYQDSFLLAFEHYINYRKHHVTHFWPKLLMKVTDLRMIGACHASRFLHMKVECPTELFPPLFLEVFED

Sequence of Peroxisome proliferator-activated receptor gamma (Homo sapiens) (P37231 whole entry, looked up): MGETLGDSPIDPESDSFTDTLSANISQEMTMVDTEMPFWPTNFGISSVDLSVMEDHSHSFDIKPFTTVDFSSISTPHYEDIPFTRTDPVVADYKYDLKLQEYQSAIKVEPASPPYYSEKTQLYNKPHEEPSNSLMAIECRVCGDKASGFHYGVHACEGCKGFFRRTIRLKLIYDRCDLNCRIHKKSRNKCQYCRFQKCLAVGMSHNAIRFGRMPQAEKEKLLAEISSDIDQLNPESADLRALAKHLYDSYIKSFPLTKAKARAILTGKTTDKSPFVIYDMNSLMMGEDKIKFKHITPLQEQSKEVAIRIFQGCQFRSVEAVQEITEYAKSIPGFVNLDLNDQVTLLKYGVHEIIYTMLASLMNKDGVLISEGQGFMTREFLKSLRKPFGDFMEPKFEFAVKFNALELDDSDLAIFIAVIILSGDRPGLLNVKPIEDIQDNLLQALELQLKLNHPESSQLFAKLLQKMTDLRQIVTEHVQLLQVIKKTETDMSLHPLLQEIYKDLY
Sequence of Nuclear receptor subfamily 1 group I member 2 (Rattus norvegicus) (Q9R1A7 whole entry, looked up): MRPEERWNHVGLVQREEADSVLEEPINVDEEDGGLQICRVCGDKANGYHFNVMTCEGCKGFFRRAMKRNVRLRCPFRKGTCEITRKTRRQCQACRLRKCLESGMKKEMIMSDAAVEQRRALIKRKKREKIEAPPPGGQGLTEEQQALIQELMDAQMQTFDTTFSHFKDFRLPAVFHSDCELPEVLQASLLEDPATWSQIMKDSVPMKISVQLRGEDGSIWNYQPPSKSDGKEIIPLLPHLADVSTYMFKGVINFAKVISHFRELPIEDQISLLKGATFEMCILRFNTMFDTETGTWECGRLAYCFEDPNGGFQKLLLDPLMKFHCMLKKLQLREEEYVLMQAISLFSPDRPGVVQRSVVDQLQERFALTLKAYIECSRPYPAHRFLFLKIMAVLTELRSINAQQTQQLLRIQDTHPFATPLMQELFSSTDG
Sequence of Glucocorticoid receptor (Homo sapiens) (P04150 whole entry, looked up): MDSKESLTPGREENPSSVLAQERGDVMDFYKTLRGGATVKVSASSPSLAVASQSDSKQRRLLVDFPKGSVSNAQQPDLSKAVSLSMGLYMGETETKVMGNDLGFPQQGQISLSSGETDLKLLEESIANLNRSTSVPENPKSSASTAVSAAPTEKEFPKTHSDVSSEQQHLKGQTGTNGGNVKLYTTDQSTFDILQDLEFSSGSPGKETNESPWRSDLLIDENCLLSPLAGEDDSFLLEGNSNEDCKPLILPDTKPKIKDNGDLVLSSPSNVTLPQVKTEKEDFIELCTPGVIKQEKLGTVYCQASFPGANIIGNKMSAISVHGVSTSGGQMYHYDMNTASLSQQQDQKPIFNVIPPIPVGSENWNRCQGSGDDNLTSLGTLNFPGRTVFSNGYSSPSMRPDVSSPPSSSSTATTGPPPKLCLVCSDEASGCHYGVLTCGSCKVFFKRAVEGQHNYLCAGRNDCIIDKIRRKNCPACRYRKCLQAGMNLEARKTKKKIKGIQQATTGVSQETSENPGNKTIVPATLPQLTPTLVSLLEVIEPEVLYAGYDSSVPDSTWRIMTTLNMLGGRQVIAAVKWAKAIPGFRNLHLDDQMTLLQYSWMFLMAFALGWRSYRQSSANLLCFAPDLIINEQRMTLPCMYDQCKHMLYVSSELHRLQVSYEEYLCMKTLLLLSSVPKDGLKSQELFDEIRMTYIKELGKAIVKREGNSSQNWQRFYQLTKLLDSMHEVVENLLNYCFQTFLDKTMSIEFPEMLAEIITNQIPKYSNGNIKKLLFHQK
Sequence of Estrogen receptor (Homo sapiens) (P03372 whole entry, looked up): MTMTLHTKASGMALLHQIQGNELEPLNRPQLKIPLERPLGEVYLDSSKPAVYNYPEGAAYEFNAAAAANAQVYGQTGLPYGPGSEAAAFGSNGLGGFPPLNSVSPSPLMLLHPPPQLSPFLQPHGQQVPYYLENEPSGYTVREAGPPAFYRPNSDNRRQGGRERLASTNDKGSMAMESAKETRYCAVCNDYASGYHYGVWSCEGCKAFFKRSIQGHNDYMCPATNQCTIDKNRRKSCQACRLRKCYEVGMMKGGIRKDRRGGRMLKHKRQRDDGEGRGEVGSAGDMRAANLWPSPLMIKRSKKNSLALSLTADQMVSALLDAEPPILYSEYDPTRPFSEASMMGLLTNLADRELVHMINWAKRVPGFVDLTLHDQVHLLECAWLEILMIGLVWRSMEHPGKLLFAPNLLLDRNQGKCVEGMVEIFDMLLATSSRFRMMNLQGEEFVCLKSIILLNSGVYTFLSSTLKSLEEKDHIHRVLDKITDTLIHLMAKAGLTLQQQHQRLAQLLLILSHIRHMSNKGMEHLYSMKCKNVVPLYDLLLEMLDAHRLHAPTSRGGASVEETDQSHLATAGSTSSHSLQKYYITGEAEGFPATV
Sequence of Retinoic acid receptor RXR-alpha (Homo sapiens) (P19793 whole entry, looked up): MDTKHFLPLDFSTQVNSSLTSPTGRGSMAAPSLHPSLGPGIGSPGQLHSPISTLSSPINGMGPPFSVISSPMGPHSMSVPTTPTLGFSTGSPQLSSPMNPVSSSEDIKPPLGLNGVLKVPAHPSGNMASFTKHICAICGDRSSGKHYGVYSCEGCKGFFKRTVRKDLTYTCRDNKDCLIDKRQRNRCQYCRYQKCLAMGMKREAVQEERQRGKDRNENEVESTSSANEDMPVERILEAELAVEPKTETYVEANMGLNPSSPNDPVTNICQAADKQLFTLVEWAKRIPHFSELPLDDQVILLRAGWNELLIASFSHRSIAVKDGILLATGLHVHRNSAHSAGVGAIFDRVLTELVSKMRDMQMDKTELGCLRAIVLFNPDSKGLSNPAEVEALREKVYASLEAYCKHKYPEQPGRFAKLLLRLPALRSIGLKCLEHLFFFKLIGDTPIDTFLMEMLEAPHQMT
Sequence of Peroxisome proliferator-activated receptor delta (Homo sapiens) (Q03181 whole entry, looked up): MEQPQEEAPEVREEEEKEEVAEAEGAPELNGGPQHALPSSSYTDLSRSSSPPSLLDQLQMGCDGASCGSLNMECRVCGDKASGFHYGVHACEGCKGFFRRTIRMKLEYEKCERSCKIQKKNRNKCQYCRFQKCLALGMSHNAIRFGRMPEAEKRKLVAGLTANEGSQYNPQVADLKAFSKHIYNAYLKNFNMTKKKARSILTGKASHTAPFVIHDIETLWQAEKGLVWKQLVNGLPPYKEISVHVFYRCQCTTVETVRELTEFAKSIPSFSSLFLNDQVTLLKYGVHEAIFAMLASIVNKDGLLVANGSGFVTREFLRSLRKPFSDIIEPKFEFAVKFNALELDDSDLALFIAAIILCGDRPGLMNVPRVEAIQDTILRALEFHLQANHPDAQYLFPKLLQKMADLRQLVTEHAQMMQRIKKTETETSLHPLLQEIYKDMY
Sequence of Peroxisome proliferator-activated receptor alpha (Homo sapiens) (Q07869 whole entry, looked up): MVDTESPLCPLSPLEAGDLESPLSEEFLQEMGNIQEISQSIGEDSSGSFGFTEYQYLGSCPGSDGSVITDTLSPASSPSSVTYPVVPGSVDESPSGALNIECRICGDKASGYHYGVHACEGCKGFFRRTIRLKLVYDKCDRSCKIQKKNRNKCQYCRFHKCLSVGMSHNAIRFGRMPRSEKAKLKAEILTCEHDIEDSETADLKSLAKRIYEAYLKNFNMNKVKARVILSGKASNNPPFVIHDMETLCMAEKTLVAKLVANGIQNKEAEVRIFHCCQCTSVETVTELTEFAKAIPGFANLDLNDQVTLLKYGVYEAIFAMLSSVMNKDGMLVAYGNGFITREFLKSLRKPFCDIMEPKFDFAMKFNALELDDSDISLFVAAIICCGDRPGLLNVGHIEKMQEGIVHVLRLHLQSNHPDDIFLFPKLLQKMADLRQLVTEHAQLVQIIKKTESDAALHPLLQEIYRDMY

For `CC1(C)C(C=C(Cl)Cl)[C@H]1C(=O)OCc1cccc(Oc2ccccc2)c1` (stereo not given in full), the Potency entry in assay [1], in [3], in assay [8] and in assay [11] was “inactive” in each case. Further, the max response in assay [2] was 35.5%; in assay [4], -16.1%; in assay [7] it was -1.89% (inactive); in assay [9], -12.3% (inactive); in assay [10] it was -12.9% (inactive). For the same molecule, in [5], the activity change % (negative = inhibition) is 5.41% (inactive). The activation in assay [6] was -1.46% (inactive).
Take `O=C(Cl)c1cc(Cl)cc(Cl)c1`: the Potency entry in assay [1], in assay [12], in assay [3], in assay [8] and in [11] was “inactive” in each case. Also, the activation in assay [13] was -2.63% (inactive); in [6], -0.691% (inactive); in assay [17], 2.73% (inactive). In addition, the max response was 16% in [2]; -4.35% in [15]; 3.33% in assay [4]; -11.9% (inactive) in assay [16]; -3.03% (inactive) in [7]; -8.26% (inactive) in [9]. Also, the max response in assay [10] was -4.86% (inactive); in [18], 2.44% (inactive). Besides, the molecule was classed as inactive in [14] and in assay [19]. Further, in assay [5], the activity change % (negative = inhibition) is -10.7% (inactive).
As for `C[Si](C)(C)N[Si](C)(C)C`, the Potency result in assay [1], in [20], in [8] and in [11] was “inactive” each time. The values for the activation in assay [13], in assay [6] and in assay [17] were -9.44% (inactive), 1.4% (inactive) and 1.22% (inactive), respectively. For the same molecule, the call in assay [14] was inactive. Further, the max response in assay [15] is -0.733%; in assay [4], -10.7%; in [16] it was 1.24% (inactive); in assay [7], -0.0059% (inactive); in assay [9], 1.14% (inactive); in [10], -5.89% (inactive). Moreover, the activity change % (negative = inhibition) in assay [5] is -1.93% (inactive).
`CC1(C)C(=O)N(Cl)C(=O)N1Cl`: the Potency result in assay [1], in assay [12], in [20], in assay [8] and in [11] was “inactive” each time. Besides, the result in assay [14] and in assay [19] was inactive. Besides, the max response in assay [15] is -24.2%; in assay [4] it was 1.31%; in [7], -0.353% (inactive); in [9] it was -14.6% (inactive); in assay [10], -4.37% (inactive); in assay [18], -0.522% (inactive). The activity change % (negative = inhibition) in assay [5] is -0.904% (inactive). In addition, the activation in [6] was -0.829% (inactive); in assay [17], 0.743% (inactive).
In the case of `CCCCCCCCC(=O)O`, the Potency entry in assay [1], in assay [3], in assay [8] and in assay [11] was “inactive” in each case. Moreover, the activation is 1.63% (inactive) in assay [13], 4.29% (inactive) in [6] and 2.74% (inactive) in assay [17]. Besides, the max response in [2] was -26.9%; in assay [15], -21.9%; in [4] it was -8.04%; in assay [16] it was -41.9% (inactive); in assay [9], -7.02% (inactive); in assay [10], -14.6% (inactive). In addition, the max response in [18] is -1.4% (inactive). The activity change % (negative = inhibition) in assay [5] is 3.07% (inactive). Further, the molecule was classed as inactive in assay [19].
With `O=[N+]([O-])C(CO)(CO)CO`, the Potency result in assay [1], in assay [12], in assay [3], in assay [20], in assay [8] and in assay [11] was “inactive” throughout. Further, the max response in [2] is 26.9%; in assay [15] it was -11.5%; in assay [4], -5.31%; in assay [16], 4.16% (inactive); in assay [7], -3.92% (inactive); in assay [9], -10% (inactive). Also, the values for the max response in assay [10] and in assay [18] were -13.7% (inactive) and 0.128% (inactive), respectively. The call in [14] and in assay [19] was inactive. Further, the activation in assay [6] is 7.94% (inactive); in assay [17], -1.19% (inactive).
